Data on 40 compounds can be found in PubChem BioAssay (NCI).

This is part of a sample that, as a whole, favours compounds with a hit. Of some 83,000 tested, about 20% had one in any assay.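 Testing used 96-well plates and a 48-hour single-concentration exposure. Example: -40 means 40% of the starting cells died.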 A number with no mark means an inactive call. Active and inactive are the calls of the source. How the source made its calls: active means growth percent below 10; inactive means the rest.

The test system of the assay is MDA-MB-468 breast. Briefly: NCI-60 one-dose screen, 48 h (100 = growth as untreated, 0 = no growth, -100 = all killed). Conditions: 10 µM unless noted.
Regarding `COc1cc(OC)c2sc(-c3ccc(-n4cncc4-c4ccc(OC)c(N)c4)cc3)nc2c1`, the growth is 80.6%. The figure for `O=C1c2c(c3c4cc(O)ccc4oc3c3[nH]c4ccccc4c23)C(=O)N1O` is -48.7% (active); for `CCCCCCCCCCCCCCCC[N+]1(C)CCCC1c1cccnc1` (stereo not given) it is -15.8% (active); for `COc1ccc(-c2csc(NC(=O)c3cc(O)c(O)c(O)c3)n2)cc1` it is 78.6%.

Take `Cc1ccc(-c2nc(N3CCCNCC3)c3oc(-c4ccc(C)cc4)nc3n2)cc1`: the growth is 5.4% (active). Consider `CCCCCC[C@@H](O)C/C=C\CCCCCCCC(=O)OCCOC`, for which the growth was 104%. The figure for `NS(=O)(=O)c1ccc(Nc2nc(N/N=C/C=C/c3ccccc3)nc(Nc3ccccc3)n2)cc1` is 15.6%. Regarding `C=C(C)[C@@H]1CC[C@]2(C(=O)N3CCN(C)CC3)CC[C@]3(C)[C@H](CC[C@@H]4[C@@]5(C)C/C(=C/c6ccc(C(F)(F)F)cc6)C(=O)C(C)(C)[C@@H]5CC[C@]43C)[C@@H]12`, the growth is 107%. With `O=C1c2c(c3c4cc(Br)ccc4[nH]c3c3ccc4ccccc4c23)C(=O)N1CCN1CCNCC1` the figure was 79.6%; with `O=c1oc2ccc(Br)cc2c(=O)n1-c1ccc(I)cc1F`, -0.692% (active); with `CN1CCC(CNc2cc(C3(C(=O)Nc4cc(C(=O)Nc5ccc(Cl)c(C(F)(F)F)c5)ccc4F)CC3)ncn2)CC1`, -7.58% (active). With `O=C(Nc1ccc(-n2cc(-c3ccncc3)c(-c3ccc(O)c(Cl)c3)n2)cc1)c1cc(C(F)(F)F)cc(C(F)(F)F)c1` the figure was 64.9%; with `CCCC[N+]1(C)CCN=C1Cc1ccccc1` (stereo not given), 82.3%; with `Clc1ccc2c(c1)N(c1ncnc3ccc(-c4cnc5[nH]ccc5c4)cc13)CC2`, -4.95% (active). With `O=P(O)(O)OCC1OC(n2cnc3c(NCc4ccccc4)ncnc32)C(O)C1O` (stereo not given), the growth is -28.6% (active). With `CSc1nc(=S)c2nc(SC)n(-c3ccccc3)c2[nH]1`, the growth is 91.1%. As for `Cc1ccc(NCCNCC(O)CO)c2c(=O)c3ccccc3sc12` (stereo not given), the growth was -46.4% (active). The figure for `CCCCCSc1ccc2nc(NC(=O)OCCC)sc2c1` is 9.55% (active); for `CCCNC(=O)Oc1ccc(/C(=C(\C)c2ccccc2)c2ccc(OCCN3CCCCC3)cc2)cc1` it is 73.6%; for `Clc1ccc(-c2nc3ccc(/C(=N\N=C\c4ccccc4)c4ccccc4)cc3[nH]2)cc1` it is 79.1%. For `C=C1C(=O)O[C@H]2[C@H]1CC/C(COC(=O)CCC(=O)OC/C1=C/CC[C@@]3(C)O[C@H]3[C@H]3OC(=O)C(=C)[C@@H]3CC1)=C\CC[C@@]1(C)O[C@@H]21`, the growth is -39% (active). With `CN(C)CSc1nc2ccccc2s1` the figure was 110%; with `CCOP(=O)(OCC)OC[C@]12CC[C@@H](C)[C@H](C)C1C1=CC[C@@H]3[C@@]4(C)CCCNC(C)(C)[C@@H]4CC[C@@]3(C)[C@]1(C)CC2` (stereo not given in full), -51% (active); with `COc1ccc(NC(=O)Nc2ccc(-c3cccnc3)cc2N2CCC(CO)CC2)cc1`, 42.5%. With `OCCNCCCOc1ccc2ncnc(Nc3ccc(Oc4cccc(C(F)(F)F)c4)c(Cl)c3)c2c1` the figure was -64.6% (active); with `Cn1cc(-c2csc(-c3cn(CCN)c4ccc(Br)cc34)n2)c2cccnc21`, 28.6%; with `COc1cc(NCCC2CCCCN2)c2ncccc2c1OC` (stereo not given), 73.8%.

As to `CN(O)c1nc(N(C)O)nc(N2CCOCC2)n1`, the growth is -6.58% (active). With `C[N+]1=C(/C=C/c2ccccc2Cl)C(C)(C)c2ccccc21` the figure was 88.1%; with `CC(C)OC(=O)[C@H](C)N[P@@](=O)(OC[C@@]1(C)O[C@@H](n2cc(F)c(N)nc2=O)C[C@@H]1O[P@](=O)(N[C@@H](C)C(=O)OC(C)C)Oc1ccccc1)Oc1ccccc1`, 97.9%; with `COc1ccc(C2=C(CN)C(O)NC(=NCC(=O)c3ccc4ccccc4c3)N2)cc1` (stereo not given), 118%. With `CC(C)(C)n1cc(-c2ccnc(NCCNS(=O)(=O)c3ccc(O)cc3)c2)c(-c2cccc(O)c2)n1`, the growth was 91.8%. The figure for `CCOC(=O)c1c(C=O)nc2ccccc2c1/C=C/c1ccc(Cl)cc1` is 102%; for `C=C1CCC2C3(C)COC(c4ccc(N(C)C)cc4)OC3CCC2(C)C1C/C=C1/C(=O)OCC1O` (stereo not given) it is 22.2%; for `O=C1CCC(C(=O)N/N=C/c2cc(F)ccc2F)N1` (stereo not given) it is 111%. As to `COC(=O)C1(C)Cc2cc(OC(C)=O)c(OC(C)=O)cc2N1` (stereo not given), the growth is -3.93% (active).

Regarding `Cn1cc(-c2nonc2-c2cn(C)c3ccc(Br)cc23)c2ccccc21`, the growth was 42.8%. Consider `CCN(CC)c1ccc(/C=N/NC(=O)c2ccc(Nc3ccnc(C(F)(F)F)c3)cc2)c(O)c1`, for which the growth was 8.37% (active). As to `COc1ccc(-c2nnc(-c3ccc4c(c3)nc(-c3ccccc3)n4C3CCCCC3)o2)cc1`, the growth is 83.8%. With `N#CCCc1c[nH]c2ccccc12` the figure was 94.5%.
